Source: PubChem (several laboratories)
esBAF inh: inhibitors of esBAF chromatin remodeling in mouse ES cells; Bmi1-luciferase knock-in reporter, 24 h; 100% = twice the neutral-well signal; reporter increase, % at 12.5 µM; 350,000 compounds, 2% hits; in the data active = activation above about 40%; inconclusive = no clear call, values can overlap the other calls;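 note: 0% = median of the plate's neutral control wells and 100% = double that signal; a rise in the Bmi1 reporter signal indicates esBAF inhibition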
MITF act: activators of MITF-driven TRPM1 promoter activity in SK-MEL-5 cells; 300,000 compounds, 0.75% hits; SK-MEL-5 TRPM1-promoter luciferase, 24 h; % of positive control, neutral wells = 0; activation, % at 12.5 µM; AID 588334;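 active = mean activation of at least 80% with every replicate also reaching 80%; inconclusive = mean reaches 80% but some replicate falls short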;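 note: 0% = neutral control wells and 100% = parthenolide positive control wells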
Wnt bcat act: activators of Wnt/beta-catenin signaling. activation, % at 9.35 µM. Wnt/beta-catenin reporter cell assay, activator, plate reader. 300,000 compounds, 1.2% hits; in the data active = activation above about 30%, passing the limit was not always enough; inconclusive = no clear call, values can overlap the other calls;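 note: 0% = neutral control wells and 100% = positive control wells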
AHR act: human AHR activation; P35869; AHR-responsive luciferase reporter cells, luminescence; activation, % at 5 µM; 320,000 compounds, 2.5% hits; AID 2796; in the data active = activation above about 47%;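 note: 0% = vehicle wells and 100% = reference agonist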
GAA850 FXN act: activators of GAA850 frataxin (FXN) promoter; HEK293 lucGAA850 FXN promoter luciferase reporter, 24 h; percent of 10 µM SAHA response; activation, % at 6 µM; 360,000 compounds, 0.56% hits; AID 540364;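 active = activation above the average of all compounds screened plus 3 SD, cutoff fixed separately per campaign, cut at about 7.5% in these data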;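 note: 0% = DMSO wells and 100% = 10 µM SAHA wells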
AHR act cf: confirmation of human aryl hydrocarbon receptor activators; activation, % at 9 µM; 2,300 compounds, 87% hits; AID 2845; shares compounds with AHR act; human cells, AHR-responsive luciferase reporter, luminescence; in the data active = activation above about 49%;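 note: HepG2 hepatoma cells carrying a DRE-driven firefly luciferase reporter; 0% = vehicle wells and 100% = reference agonist wells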
PXR act counter: activates human PXR in AHR activator counter-screen. shares compounds with AHR act. 2,300 compounds, 88% hits. activation, % at 11.6 µM. AID 434939. cell-based PXR reporter, luciferase luminescence; in the data active = activation above about 11%;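 note: human hepatoma DPX-2 cells expressing full-length human PXR; 0% = DMSO and 100% = reference agonist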
Target sequence (O75469 whole entry, looked up): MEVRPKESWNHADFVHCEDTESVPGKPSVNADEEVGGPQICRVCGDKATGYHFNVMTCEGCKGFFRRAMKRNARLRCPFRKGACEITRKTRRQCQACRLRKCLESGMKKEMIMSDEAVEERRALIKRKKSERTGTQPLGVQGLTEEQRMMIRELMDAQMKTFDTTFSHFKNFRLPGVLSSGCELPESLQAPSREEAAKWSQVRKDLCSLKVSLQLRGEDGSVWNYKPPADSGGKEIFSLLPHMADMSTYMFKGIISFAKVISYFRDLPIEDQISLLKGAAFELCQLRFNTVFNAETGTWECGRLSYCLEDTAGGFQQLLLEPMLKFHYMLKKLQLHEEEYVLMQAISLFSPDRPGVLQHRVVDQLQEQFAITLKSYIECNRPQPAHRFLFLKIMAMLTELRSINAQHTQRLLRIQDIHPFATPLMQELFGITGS
The depositor's hits bear a star; ? = inconclusive; nt = not tested or not shown. Only some compounds are listed: those with a hit (about 4.2% of all), similar ones and a draw of the others.

SMILES | esBAF inh | MITF act | Wnt bcat act | AHR act | GAA850 FXN act | AHR act cf | PXR act counter
COc1ccc(CNC(=O)c2cccc(N3CCCC3=O)c2)cc1 | 0 | -6 | -5 | 0 | -2 | nt | nt
COc1ccc(/C=N/NC(=O)c2nc(Cl)c(Cl)c(N)c2Cl)cc1COc1ccc(F)cc1F | 9 | -17 | -1 | 84* | 3 | 97* | 60*
O=c1[nH]c(CSc2ccccn2)nc2c1cnn2-c1ccccc1 | nt | 32 | 10 | 97* | 1 | 71* | 34*
CNC(=O)C[C@@H]1CC[C@@H]2[C@H](COc3ccc(NC(=O)c4cnccn4)cc3C(=O)N2C)O1 | 2 | nt | nt | nt | nt | nt | nt
Cc1cc(C)n2cc(-c3ccc(Cl)cc3)c(C(=O)O)c2n1 | nt | 22 | nt | 96* | 5 | 106* | nt
Cc1noc(C)c1NC(=O)Nc1ccc2c(c1)C(=O)N([C@@H](C)CO)C[C@H](C)[C@@H](CN(C)S(=O)(=O)c1ccccc1)OCCCC[C@H](C)O2 | 2 | nt | nt | nt | nt | nt | nt
CCCNC(=O)C[C@H]1CC[C@H]2[C@H](COc3ccc(NC(=O)Nc4c(C)noc4C)cc3C(=O)N2C)O1 | -8 | nt | nt | nt | nt | nt | nt
c1ccc2c(C3=NNC(=NC4CC4)SC3)c[nH]c2c1 | nt | -37 | nt | 97* | 2 | 8 | 11*
CC(C)n1c(NCc2ccccc2O)nc2ccccc21 | 8 | nt | 0 | 0 | 2 | nt | nt
COC(=O)N/N=C1/C/C(=N\NC(=O)OC)c2ccccc21 | nt | -43 | nt | 115* | 0 | 113* | 9
OC1(C#Cc2c(-c3ccsc3)oc3ccc(N4CCOCC4)cc23)CCCCC1 | -5 | -3 | -6 | 111* | 1 | 120* | 80*
CCC(=O)N1[C@@H]2CN(S(=O)(=O)c3ccc(F)cc3)c3ccccc3[C@@H]2[C@@H]1CO | -3 | nt | nt | nt | nt | nt | nt
O=C(Nc1ccccn1)c1cc2ccccc2o1 | -67 | -62 | nt | 28 | -2 | nt | nt
Cc1cc(C(F)(F)F)n2nc(-c3sccc3-n3cccc3)cc2n1 | 3 | nt | 5 | 103* | 2 | 113* | 44*
C[C@H]1CN([C@@H](C)CO)C(=O)Cc2cc(NC(=O)NC3CCCCC3)ccc2O[C@@H]1CN(C)C(=O)Nc1ccc2c(c1)OCO2 | -1 | nt | nt | nt | nt | nt | nt
Cc1ccc(-c2nnc3n2N=C(c2ccc(Br)cc2)CS3)cc1 | -6 | 17 | -4 | 7 | 4 | nt | nt
Cc1cccnc1Nc1nc(-c2ccc(F)cc2)cs1 | ? | nt | -4 | 126* | 6 | 131* | 17*
CCOc1ccc(NC(=O)Nc2cccc(C)n2)cc1 | 57* | 73 | 3 | 80* | 5 | 71* | 18*
Cc1ccc(NC(=O)c2oc3ccccc3c2C)nc1 | nt | 20 | ? | 139* | 5 | 141* | 14*
C[C@H]1CN([C@@H](C)CO)C(=O)c2cc(NC(=O)CCCN(C)C)ccc2O[C@H]1CN(C)S(=O)(=O)c1cn(C)cn1 | -6 | nt | nt | nt | nt | nt | nt
CCOc1ccc(C2=C(C=C(C#N)C#N)C(c3ccccc3)c3ccccc3O2)cc1 (stereo unspecified) | nt | -17 | -1 | -1 | 3 | nt | nt
Cc1ncsc1CCSc1n[nH]c(=O)n1-c1ccccc1 | 5 | 30 | nt | -3 | -2 | nt | nt
O=C(Nc1cc(F)cc(F)c1)c1ccc(NCCCN2CCCCCC2)c([N+](=O)[O-])c1 | nt | 7 | -3 | 83* | 0 | 118* | 29*
Cc1c(C(=O)NC(C)c2ccccn2)oc2c(Cl)cccc12 (stereo unspecified) | -2 | -27 | 2 | nt | 2 | nt | nt
Cc1cc2c(nn1)CCc1nonc1-2 | 1 | -2 | 0 | 8 | 1 | nt | nt
SMILES | esBAF inh | MITF act | Wnt bcat act | AHR act | GAA850 FXN act | AHR act cf | PXR act counter
COc1ccccc1C(=O)NC(=Nc1nc2ccccc2o1)NC(=O)c1ccccc1OC | 5 | -14 | 2 | 107* | -2 | 133* | 45*
CNC[C@@H]1Oc2cc(C#CC3(O)CCCC3)ccc2S(=O)(=O)N([C@@H](C)CO)C[C@@H]1C | -2 | nt | nt | nt | nt | nt | nt
COc1ccc2nc(N/C(N)=N/C(=S)Nc3ccccc3)nc(C)c2c1 | 28 | 9 | -2 | -5 | 3 | nt | nt
C[C@@H]1CN([C@@H](C)CO)C(=O)c2cc(NC(=O)Cc3ccccc3)ccc2O[C@@H]1CN(C)Cc1ccc(Cl)c(Cl)c1 | 5 | nt | nt | nt | nt | nt | nt
CN(C)CCCN1C(=O)c2cccc3cccc(c23)C1=O | -3 | nt | -1 | 141* | 2 | 163* | nt
Cc1ccc(-c2csc(NC(=O)C3CSC4(C)CCC(=O)N34)n2)cc1 (stereo unspecified) | -4 | -11 | 0 | 5 | -1 | nt | nt
O=C(c1cc2cc(F)ccc2[nH]1)N1CCc2ccccc2C1 | 32 | 2 | 8 | 82* | 5 | 110* | 46*
COC(=O)C[C@@H]1CC[C@@H]2[C@@H](COc3ccc(NC(=O)Nc4ccc(C#N)cc4)cc3C(=O)N2C)O1 | 2 | nt | nt | nt | nt | nt | nt
COc1cc(NC(=S)Nc2cccnc2)cc(OC)c1 | nt | 4 | 1 | 116* | 1 | 65* | 23*
COc1cccc(CNC(=O)[C@H]2[C@H](CO)[C@H]3Cn4c(ccc(-c5cncnc5)c4=O)[C@@H]2N3C(C)=O)c1 | 3 | nt | nt | nt | nt | nt | nt
O=C(Nc1ccc(F)cc1)c1oc2ccccc2c1NC(=O)C1CC1 | 4 | 6 | -2 | 127* | -1 | 0 | 33*
CCCNC(=O)C[C@@H]1C[C@H]2c3cc(NC(=O)c4cccnc4)ccc3O[C@H]2[C@@H](CO)O1 | -2 | nt | nt | nt | nt | nt | nt
Fc1ccccc1/C=C/c1ccc2ccccc2n1 | nt | -25 | nt | 89* | -3 | 74* | 7
CN(C)c1ncnc2c1ncn2C1OC(CO)C(O)C1O (stereo unspecified) | -16 | -41 | nt | 42 | -6 | nt | nt
Fc1ccc(Br)cc1/C=N/N1CCN(c2ccccc2)CC1 | 10 | nt | 18 | 120* | 1 | 117* | 18*
C=CCn1c(O)c(N=NC(=S)Nc2ccccc2F)c2ccccc21 | nt | -8 | -5 | 137* | -2 | 83* | 79*
CNC[C@@H]1Oc2c(NC(=O)C3CCCCC3)cccc2C(=O)N([C@H](C)CO)C[C@@H]1C | -7 | nt | nt | nt | nt | nt | nt
CS(=O)(=O)Nc1cccc(NC(=O)c2ccc(-n3ccnc3)c3ccoc23)c1 | 8 | nt | 1 | nt | -1 | nt | nt
CCC(=O)Nc1cc(-c2nc3ncccc3o2)ccc1Cl | -1 | nt | 1 | 110* | 0 | 97* | 16*
O=C(NCCCc1ccccc1)Nc1cccc(Cl)c1 | nt | 17 | -1 | -1 | 2 | nt | nt
CN1C(=O)c2cc(NC(=O)Cc3ccccc3)ccc2OC[C@H]2O[C@@H](CC(=O)O)CC[C@@H]21 | 0 | nt | nt | nt | nt | nt | nt
O=C(Nc1ccccc1OC(=O)c1ccc(Cl)cc1)c1ccc(Cl)cc1 | 65* | 16 | ? | 79* | 4 | 83* | nt
Nc1cccc(Nc2ncnc3ccccc23)c1 | -1 | 8 | 0 | 152* | 2 | 65* | nt
CCOc1ccc(-c2c(C(=O)N/N=C(\C)c3cccnc3)nnn2-c2nonc2N)cc1 | -9 | -1 | -2 | 91* | 3 | 94* | 33*
